What all share (set-up): scale not given: direction of the effect not stated beside the values
Test [1] has as its target Protein translocase subunit SecA (Escherichia coli (strain K12)) (UniProt P10408). Kind of test: Assay to Identify E. coli SecA ATPase Inhibitors. The class given is functional. As to conditions: 30 µM.
Test [2] deals with T1, Ubiquitin-activating enzyme e1, putative (Leishmania donovani (strain BPK282A1)) (UniProt E9BSI1).
T1 sequence (whole entry): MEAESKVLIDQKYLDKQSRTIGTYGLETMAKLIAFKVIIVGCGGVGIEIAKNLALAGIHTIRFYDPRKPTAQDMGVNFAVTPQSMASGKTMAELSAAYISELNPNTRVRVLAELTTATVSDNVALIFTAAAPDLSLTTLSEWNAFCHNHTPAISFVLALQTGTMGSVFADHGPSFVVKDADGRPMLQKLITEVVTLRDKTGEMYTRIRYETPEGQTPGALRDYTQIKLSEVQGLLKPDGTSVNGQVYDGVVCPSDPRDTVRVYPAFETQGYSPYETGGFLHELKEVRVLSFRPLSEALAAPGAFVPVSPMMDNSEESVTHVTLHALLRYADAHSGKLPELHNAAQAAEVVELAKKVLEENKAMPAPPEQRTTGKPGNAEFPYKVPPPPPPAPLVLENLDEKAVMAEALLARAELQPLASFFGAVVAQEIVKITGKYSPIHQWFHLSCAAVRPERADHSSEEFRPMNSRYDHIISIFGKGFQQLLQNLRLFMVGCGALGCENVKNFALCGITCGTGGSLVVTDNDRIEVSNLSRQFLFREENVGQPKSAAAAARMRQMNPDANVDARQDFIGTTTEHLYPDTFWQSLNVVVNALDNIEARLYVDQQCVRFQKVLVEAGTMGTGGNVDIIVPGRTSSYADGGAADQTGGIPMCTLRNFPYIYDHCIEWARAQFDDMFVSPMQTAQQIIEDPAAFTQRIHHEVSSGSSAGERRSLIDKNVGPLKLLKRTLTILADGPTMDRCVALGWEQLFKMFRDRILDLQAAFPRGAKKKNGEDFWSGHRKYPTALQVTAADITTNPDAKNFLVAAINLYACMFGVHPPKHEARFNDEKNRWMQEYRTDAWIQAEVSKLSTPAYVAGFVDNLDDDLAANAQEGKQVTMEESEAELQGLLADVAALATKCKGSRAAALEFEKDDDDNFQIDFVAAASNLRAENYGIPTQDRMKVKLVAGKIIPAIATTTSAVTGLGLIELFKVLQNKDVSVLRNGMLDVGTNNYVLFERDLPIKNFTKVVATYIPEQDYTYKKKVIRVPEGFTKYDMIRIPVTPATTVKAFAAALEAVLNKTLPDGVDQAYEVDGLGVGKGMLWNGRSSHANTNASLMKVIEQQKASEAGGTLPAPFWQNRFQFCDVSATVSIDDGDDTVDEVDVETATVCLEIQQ
Kind of test: Leishmania donovani Ubiquitin Activating Enzyme (LdE1). The class given is functional. As to conditions: 30 µM.

In test [3] the target is AMP-activated protein kinase, AMPK (Homo sapiens) (UniProt P54646+O43741+P54619+Q9UGJ0+Q9Y478+Q13131+Q9UGI9). Kind of test: AMP-dependent Kinase enzyme assay. An in vitro enzyme assay that detects ADP turnover that is directly proportional to AMPK activity. This uses naive AMPK that is activated during the assay with MK-8722. The class given is functional. As to conditions: 30 µM.

Test [4] concerns the target Sialic acid-binding Ig-like lectin 9 (Homo sapiens) (UniProt Q9Y336). Kind of test: Hs-Siglec9 ALPHAscreen SOP 20170721. As to conditions: 10 µM. A general note: Bead proximity is the source of the signal in Alpha formats.
A further test concerns Trypanosoma cruzi. Kind of test: Trypanosoma cruzi phosphomannomutase and mannose-1-phosphate guanylyltransferase assay. The class given is functional. As to conditions: 10 µM.
Test [5] has as its target T2, Arginase-2, mitochondrial (Homo sapiens) (UniProt P78540).
T2 sequence (whole entry): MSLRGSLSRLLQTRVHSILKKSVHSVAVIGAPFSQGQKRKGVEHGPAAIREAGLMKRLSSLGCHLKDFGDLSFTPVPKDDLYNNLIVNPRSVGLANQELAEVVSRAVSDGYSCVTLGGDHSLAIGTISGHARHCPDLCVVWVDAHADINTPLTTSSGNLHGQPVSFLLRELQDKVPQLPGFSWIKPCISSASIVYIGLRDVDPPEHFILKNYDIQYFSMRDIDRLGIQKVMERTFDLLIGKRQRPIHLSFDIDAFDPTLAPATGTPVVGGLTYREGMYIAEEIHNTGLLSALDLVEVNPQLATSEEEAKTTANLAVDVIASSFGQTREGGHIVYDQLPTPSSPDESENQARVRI
Kind of test: in vitro enzyme assay to detect the production of urea directly proportional to the activity of Arginase II. Note: in the data most compounds retested in dose-response had high values. The class given is functional. The following applies: 33.3 µM.

Test [6] has as its target T3, Proteasome subunit beta (Trypanosoma cruzi) (UniProt O96673).
T3 sequence (whole entry): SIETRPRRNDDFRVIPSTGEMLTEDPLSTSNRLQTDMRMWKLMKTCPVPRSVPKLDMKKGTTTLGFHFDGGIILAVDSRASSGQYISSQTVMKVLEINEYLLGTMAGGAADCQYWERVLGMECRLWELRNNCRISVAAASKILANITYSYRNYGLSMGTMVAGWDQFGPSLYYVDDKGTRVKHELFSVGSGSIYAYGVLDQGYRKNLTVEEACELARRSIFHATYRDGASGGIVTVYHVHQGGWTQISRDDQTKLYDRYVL
As to the kind of experiment: Trypanosoma cruzi proteasome chymotrypsin-like activity (TcProtChymo) assay. Note: in the data most compounds retested in dose-response had high values. The class given is functional. The following applies: 9.37 µM.

The species entered for a further test is Homo sapiens. Kind of test: To identify inhibition of the IFN signalling (Jak-Stat) pathway via expression of an eGFP reporter gene under the control of an IFN-stimulated response element (ISRE) containing MxA promoter. In kind it is functional. The following applies: 30 µM. In general terms: A reporter such as luciferase makes a cellular process visible.

Test [7] deals with T4, Tyrosyl-tRNA synthetase, putative (Trypanosoma cruzi (strain CL Brener)) (UniProt Q4DSP6).
T4 sequence (whole entry): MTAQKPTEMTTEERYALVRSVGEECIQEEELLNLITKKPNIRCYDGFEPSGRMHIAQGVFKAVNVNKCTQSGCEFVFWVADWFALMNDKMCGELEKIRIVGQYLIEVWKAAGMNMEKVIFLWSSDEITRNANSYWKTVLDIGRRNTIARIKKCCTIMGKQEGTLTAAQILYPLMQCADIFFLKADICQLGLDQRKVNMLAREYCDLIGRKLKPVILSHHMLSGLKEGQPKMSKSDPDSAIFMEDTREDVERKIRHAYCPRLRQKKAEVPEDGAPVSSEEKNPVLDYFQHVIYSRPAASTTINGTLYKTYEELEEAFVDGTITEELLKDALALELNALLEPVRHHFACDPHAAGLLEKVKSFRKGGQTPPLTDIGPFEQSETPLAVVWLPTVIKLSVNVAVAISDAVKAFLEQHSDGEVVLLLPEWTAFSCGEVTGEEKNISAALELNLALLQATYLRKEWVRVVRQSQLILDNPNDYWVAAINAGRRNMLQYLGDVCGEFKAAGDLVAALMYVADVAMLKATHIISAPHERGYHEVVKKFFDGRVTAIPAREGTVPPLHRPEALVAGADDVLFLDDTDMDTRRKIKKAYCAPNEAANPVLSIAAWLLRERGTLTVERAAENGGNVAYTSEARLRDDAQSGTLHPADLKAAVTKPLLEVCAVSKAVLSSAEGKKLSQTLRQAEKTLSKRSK
As to the kind of experiment: Trypanosoma cruzi tyrosyl tRNA synthetase (TcYRS) _High Tyrosine SOP. Note: in the data most compounds retested in dose-response had high values. As to conditions: 30 µM. The class given is functional.

For test [8], the target named is T4, Tyrosyl-tRNA synthetase, putative (Trypanosoma cruzi (strain CL Brener)). Kind of test: Trypanosoma cruzi tyrosyl tRNA synthetase (TcYRS) SOP. In kind it is functional. As to conditions: 30 µM.
Test [9] concerns the target Chromo domain-containing protein 1 (Saccharomyces cerevisiae (strain ATCC 204508 / S288c) (Baker's yeast)) (UniProt P32657). As to the kind of experiment: ScCHD-1 Enzyme Inhibition Assay. Note: in the data most compounds retested in dose-response had high values. The class given is functional. The following applies: 30 µM.

Molecules are shown by their SMILES. For some assays here: Potency and affinity values are given separately.

Sequence of Protein translocase subunit SecA (Escherichia coli (strain K12)) (P10408 whole entry): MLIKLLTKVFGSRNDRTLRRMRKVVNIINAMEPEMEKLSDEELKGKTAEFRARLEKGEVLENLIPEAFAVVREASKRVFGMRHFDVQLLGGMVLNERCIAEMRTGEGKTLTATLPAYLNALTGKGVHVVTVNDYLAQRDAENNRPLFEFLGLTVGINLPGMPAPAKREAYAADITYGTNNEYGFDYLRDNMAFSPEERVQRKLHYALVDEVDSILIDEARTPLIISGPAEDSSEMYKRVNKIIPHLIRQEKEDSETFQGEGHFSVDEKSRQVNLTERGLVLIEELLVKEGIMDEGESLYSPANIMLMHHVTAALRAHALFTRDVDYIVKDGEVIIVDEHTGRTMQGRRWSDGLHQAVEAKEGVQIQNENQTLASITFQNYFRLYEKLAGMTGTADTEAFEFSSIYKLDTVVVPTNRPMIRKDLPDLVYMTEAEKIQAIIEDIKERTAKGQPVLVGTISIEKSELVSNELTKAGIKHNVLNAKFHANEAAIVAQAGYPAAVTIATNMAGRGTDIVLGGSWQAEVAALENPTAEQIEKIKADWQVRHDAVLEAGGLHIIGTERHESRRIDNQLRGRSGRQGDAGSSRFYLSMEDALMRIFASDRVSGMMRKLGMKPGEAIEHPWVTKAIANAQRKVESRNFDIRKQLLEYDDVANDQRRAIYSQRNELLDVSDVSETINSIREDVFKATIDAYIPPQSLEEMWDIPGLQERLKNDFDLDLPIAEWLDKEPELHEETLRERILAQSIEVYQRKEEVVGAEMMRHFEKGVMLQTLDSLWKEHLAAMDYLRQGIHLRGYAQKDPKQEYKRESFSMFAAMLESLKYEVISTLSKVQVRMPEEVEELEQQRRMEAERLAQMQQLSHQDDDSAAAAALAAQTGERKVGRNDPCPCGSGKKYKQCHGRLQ
Sequence of Chromo domain-containing protein 1 (Saccharomyces cerevisiae (strain ATCC 204508 / S288c) (Baker's yeast)) (P32657 whole entry, the tested form may be a part): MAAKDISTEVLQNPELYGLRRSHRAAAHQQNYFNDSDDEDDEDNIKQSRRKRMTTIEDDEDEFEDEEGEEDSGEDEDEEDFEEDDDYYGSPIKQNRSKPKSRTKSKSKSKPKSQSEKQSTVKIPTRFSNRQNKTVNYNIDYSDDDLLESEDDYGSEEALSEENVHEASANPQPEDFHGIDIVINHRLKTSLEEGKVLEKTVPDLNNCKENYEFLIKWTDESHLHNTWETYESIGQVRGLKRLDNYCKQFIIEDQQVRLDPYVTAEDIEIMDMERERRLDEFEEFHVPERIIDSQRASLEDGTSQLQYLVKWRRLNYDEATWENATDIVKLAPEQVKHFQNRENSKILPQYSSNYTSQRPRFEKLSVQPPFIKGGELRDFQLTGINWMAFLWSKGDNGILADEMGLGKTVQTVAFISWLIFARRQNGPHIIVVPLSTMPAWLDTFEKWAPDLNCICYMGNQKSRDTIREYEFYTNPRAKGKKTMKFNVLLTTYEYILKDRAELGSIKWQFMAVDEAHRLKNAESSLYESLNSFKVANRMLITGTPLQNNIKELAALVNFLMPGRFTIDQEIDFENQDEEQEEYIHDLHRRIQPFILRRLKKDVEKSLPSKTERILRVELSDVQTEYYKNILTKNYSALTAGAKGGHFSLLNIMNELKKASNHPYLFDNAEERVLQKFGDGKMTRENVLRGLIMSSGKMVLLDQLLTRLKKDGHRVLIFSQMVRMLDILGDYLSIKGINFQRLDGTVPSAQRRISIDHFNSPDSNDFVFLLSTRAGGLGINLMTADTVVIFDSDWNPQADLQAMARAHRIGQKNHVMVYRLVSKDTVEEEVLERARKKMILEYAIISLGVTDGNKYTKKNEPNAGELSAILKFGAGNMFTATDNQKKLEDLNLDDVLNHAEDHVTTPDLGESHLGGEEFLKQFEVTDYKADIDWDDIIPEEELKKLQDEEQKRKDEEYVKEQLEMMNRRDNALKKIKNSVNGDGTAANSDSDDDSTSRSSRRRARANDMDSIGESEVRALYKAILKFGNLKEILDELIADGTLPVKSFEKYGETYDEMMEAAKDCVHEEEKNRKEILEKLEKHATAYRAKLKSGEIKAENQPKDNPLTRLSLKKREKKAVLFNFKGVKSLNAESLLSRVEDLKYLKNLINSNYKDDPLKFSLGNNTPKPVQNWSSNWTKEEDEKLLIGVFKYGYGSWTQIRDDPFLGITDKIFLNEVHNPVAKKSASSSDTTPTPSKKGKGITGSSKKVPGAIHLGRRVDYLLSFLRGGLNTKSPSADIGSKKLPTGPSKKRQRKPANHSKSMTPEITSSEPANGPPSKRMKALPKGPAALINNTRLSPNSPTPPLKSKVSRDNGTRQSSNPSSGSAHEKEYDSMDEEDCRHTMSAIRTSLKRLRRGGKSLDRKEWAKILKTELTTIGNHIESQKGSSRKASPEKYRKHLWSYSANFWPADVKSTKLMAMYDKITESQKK
Sequence of Sialic acid-binding Ig-like lectin 9 (Homo sapiens) (Q9Y336 whole entry): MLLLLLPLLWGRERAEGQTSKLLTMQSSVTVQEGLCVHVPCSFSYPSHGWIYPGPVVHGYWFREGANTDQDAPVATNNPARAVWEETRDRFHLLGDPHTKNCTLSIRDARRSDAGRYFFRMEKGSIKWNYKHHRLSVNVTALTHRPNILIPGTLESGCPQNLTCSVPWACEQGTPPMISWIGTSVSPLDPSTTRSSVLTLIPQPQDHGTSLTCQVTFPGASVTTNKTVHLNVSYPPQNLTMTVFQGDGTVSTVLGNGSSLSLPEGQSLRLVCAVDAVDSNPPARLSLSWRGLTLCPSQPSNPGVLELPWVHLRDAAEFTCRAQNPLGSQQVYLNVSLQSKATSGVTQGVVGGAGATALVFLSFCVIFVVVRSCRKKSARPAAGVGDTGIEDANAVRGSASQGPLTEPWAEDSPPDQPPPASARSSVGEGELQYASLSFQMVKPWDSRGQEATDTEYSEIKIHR

In the case of `CC(=O)N1CCC2(CC1)COCCN2Cc1ccc(F)cc1`, the Percent Effect in [1] is -4.99%; in test [2], 8.11%; in [3], 4.11%; in test [4], -8.39%; in the test with Trypanosoma cruzi, -4.2%; in [5], -0.955%. The Percent Effect in test [6] was 18.1%; in the test listed under Homo sapiens, -2.37%; in test [7] it was -1.08%; in test [8], 7.69%; in test [9], -1.77%.
Regarding `CN1CCCc2cc(NC(=O)N3CCOC(C(N)=O)C3)ccc21` (stereo not given), the Percent Effect in [1] is 4.12%; in [2], 21.9%; in test [3], 34.2%; in test [4] it was 5.33%; in the test on Trypanosoma cruzi, 5.75%; in test [5] it was -1.2%. Also, the Percent Effect in test [6] was 10.5%; in the test listed under Homo sapiens, 14.3%; in test [7], 8.33%; in [8], 21%; in [9], -3.37%.
As for `O=C(c1ccno1)N1CC[C@@H]2O[C@@H](COCCN3CCCC3)CC[C@@H]21`, the Percent Effect was -3.63% in test [1]; 10.8% in test [2]; 1.12% in test [3]; -3.29% in test [4]; 1.66% in the test on Trypanosoma cruzi; -1.59% in [5]. The Percent Effect in test [6] was 21.2%; in the test listed under Homo sapiens it was -0.519%; in test [7], 5.41%; in [8], 15.4%; in [9], -2.39%.
Turning to `Cc1ccccc1C(=O)Nc1cnn(CC(=O)NC2CCCC2)c1`, the Percent Effect in test [1] was -4.39%; in [2], 0%; in test [3], -22.8%; in [4] it was 4.85%; with Trypanosoma cruzi, 1.98%; in [5], 1.6%. Moreover, the Percent Effect in [6] was 20.5%; in the test listed under Homo sapiens, 6.03%; in test [7], 7.29%; in [8], 11.1%; in [9], -0.609%.
Regarding `CC(Oc1ccccc1C(F)(F)F)C(=O)NCC(N)=O` (stereo not given), the Percent Effect is -4.95% in test [1]; 5.41% in test [2]; 0.686% in [3]; -2.42% in test [4]; 4.3% in the test on Trypanosoma cruzi; -1.67% in [5]. In addition, the Percent Effect is 12.9% in test [6]; -26.2% in the test filed under Homo sapiens; 12.9% in [7]; 15.8% in [8]; 2.04% in test [9].
For `COc1ccc(C)cc1CNCc1ccc(-n2nc(C)cc2C)nc1`, the Percent Effect in test [1] is 0.678%; in test [2], 10.5%; in test [3], 3.46%; in test [4], 0.511%; in the test on Trypanosoma cruzi, -2.82%; in test [5] it was 1.15%. Further, the Percent Effect in [6] is 12.2%; in the test listed under Homo sapiens, 22.1%; in [7], 3.43%; in test [8], 17.1%; in test [9], -9.32%.
As for `O=C(c1ccco1)N1CC[C@H]2[C@H]1CCN2CC1CCOCC1`, the Percent Effect in test [1] is -5.53%; in test [2] it was 0%; in test [3] it was 11.2%; in test [4], -3.38%; in the test with Trypanosoma cruzi it was -3.74%; in [5], 1.17%. The Percent Effect in test [6] was -2.56%; in the test listed under Homo sapiens, 6.93%; in test [7], 6.38%; in test [8], 3.85%; in test [9] it was -1.01%.
Turning to `CN(C)CCOCC1CN(CC2CCOCC2)Cc2nnn(C)c21` (stereo not given), the Percent Effect in [1] was -5.87%; in test [2], 10.8%; in test [3] it was 1.42%; in test [4], -2.51%; with Trypanosoma cruzi, -5.96%; in test [5] it was 1.24%. The Percent Effect in test [6] was 8.67%; in the test listed under Homo sapiens it was 17%; in test [7], 5.38%; in test [8] it was 11.1%; in test [9], -4.9%.
Take `CCc1nnc2n1CCN(C(=O)c1ccc(-c3ccco3)nc1C)C2`: the Percent Effect in [1] is -6.22%; in test [2] it was 17.7%; in test [3], -3.04%; in [4], 13.8%; in the test with Trypanosoma cruzi, 5.57%; in [5] it was -2.28%. Further, the Percent Effect is 12.5% in test [6]; 2.35% in the test filed under Homo sapiens; 10.3% in [7]; 16.5% in test [8]; -9.52% in test [9].
Take `CC(NC(=O)NCCNc1ncccn1)c1cccs1` (stereo not given): the Percent Effect in test [1] is -2.16%; in [2] it was 31.2%; in [3], 32.1%; in [4], 6.3%; in the test with Trypanosoma cruzi, 7.12%; in [5], -2.49%. The Percent Effect in test [6] is 4.9%; in the test filed under Homo sapiens it was 12.3%; in test [7], 8.74%; in test [8] it was 24.4%; in test [9] it was -9.75%.

The record behind these values is ChEMBL document CHEMBL3988442, “University of Dundee, Small-Polar-MMV Screening Library” (2021).
